# Assay results published in PubChem BioAssay.
# Records with an inconclusive call do not appear. Active and inactive are the calls of the source.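 Rule for the calls, unless noted: active = viability increase at or above a cutoff of the median across tested compounds plus 3 SD (cut at about 8.5% in these data, passing the limit was not always enough); inconclusive = some gains above the cutoff, reason not given; inactive = the rest.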
# Assays:
# [1] = OD615 S. cerevisiae growth inhibition, permissive medium, pilot counter-assay, permissive growth control for S. cerevisiae lifespan shortening project (AID 705;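 active = growth inhibition above 25% in both replicates, a cutoff set 3 SD above the mean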); conditions: OD615, 24 h, at 10 µM, stronger effect = higher value
# [2] = Restrictive medium S. cerevisiae growth inhibition, OD615, pilot screen of yeast lifespan reduction project, restrictive growth control (AID 706;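 active = growth inhibition above a set limit, 3 SD over mean compound inhibition, in both replicates, cut at about 43% in these data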;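 note: modified DeaD lifespan yeast strain shifted to restrictive glucose medium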); conditions: OD615, 48 h, at 10 µM, stronger effect = higher value
# [3] = viability gain of MRP-1-high H69AR cells under doxorubicin, pilot screen, MRP-1 activator project, CellTiter-Glo, duplicate (AID 807); conditions: H69AR viability with doxorubicin, CellTiter-Glo luminescence; at 10 µM; stronger effect = higher value;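 note: compound pretreatment 18-22 h then 72 h combined with doxorubicin; 0% = doxorubicin alone and 100% = vehicle without doxorubicin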
# [4] = growth suppression of beta-catenin knockout HCT116, pilot screen, human colon tumor cells (AID 823;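 active = cell viability at or below a set limit in both duplicate runs, the limit being the all-compound median minus 4 SD, cut at about 23% in these data, passing the limit was not always enough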;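 note: 0% = wells killed by 20 µM Hyamine and 100% = untreated DMSO cell wells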); conditions: CellTiter-Glo, 60 h, at 10 µM, stronger effect = lower value
# [5] = growth suppression of PTEN-deleted HCT116, pilot screen, cell-based, HCT116 clonal line, CellTiter-Glo (AID 824;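 active = viability at or below 27.92% in each of two runs, the all-compound median minus 4 SD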;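 note: 0% = 20 µM Hyamine control and 100% = vehicle cell control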); conditions: 60 h, at 10 µM, stronger effect = lower value
# [6] = inhibitors of the yeast RAM network, pilot screen, dse1pr::URA3 reporter, 5-FOA selection (AID 869;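 active = inhibition over a set limit, the all-compound mean plus 3 SD, in both replicate runs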;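 note: 0% = DMSO wells with no growth and 100% = 10 µM 1-NA-PP1 with full growth; RAM network block rescues cells from 5-FOA so hits raise OD615 growth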); conditions: S. cerevisiae dse1pr::URA3 5-FOA growth, OD615, 2 d, at 10 µM, stronger effect = higher value
# [7] = RAM signaling pathway blockade in yeast – S. cerevisiae, Pdr1DBD-CYC8 efflux-inhibited sensitized strain, primary screen (AID 1298;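 active = RAM network inhibition above 8.4% in each of two replicates, 3 SD over the compound average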;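 note: 0% = DMSO untreated cells without growth and 100% = 10 µM 1-NA-PP1 full growth; higher means more yeast growth rescued from 5-FOA killing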); conditions: S. cerevisiae cbk1-as DSE1-URA3 strain, 5-FOA growth OD615, 2 d; at 50 µM; stronger effect = higher value
# [8] = molecular target: Pantothenate synthetase (Mycobacterium tuberculosis (strain ATCC 25618 / H37Rv)) (UniProt P9WIL5); assay: Recombinant Mtb pantothenate synthetase (PanC) inhibitors, coupled enzyme, confirmatory (AID 375; call rule not given here;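 note: 0% = full reaction with vehicle and 100% = no enzyme background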); conditions: coupled enzyme assay; at 10 µM, stronger effect = higher value
# [9] = reducers of endogenous Her2 protein level, primary screen, SKBR3 breast tumor cells, AlphaScreen, ATP viability (AID 461;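 active = Her2 level under about 52% in both replicate screens, with viability over 70% of control, limit read from the data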;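 for Her2 level: lower value means less Her2 protein in the cells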;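 for viability: percent of carrier control wells set as 100% viability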); conditions: 18-24 h, measured here: SKBR3 viability, ATP luminescence, at 10 µM
# [10] = molecular target: Receptor tyrosine-protein kinase erbB-2 (Homo sapiens) (UniProt P04626); assay: as above; conditions: 18-24 h, at 10 µM, stronger effect = lower value
# [11] = SK-BR-3 cell growth inhibitors, pilot screen, 24 h, human (AID 572;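 active = viability at or below 10% of carrier control in both of two separate runs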;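 note: compound exposure lasted between 18 and 24 h rather than exactly 24 h; 100% = carrier-treated control wells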); conditions: SK-BR-3 viability, CellTiter-Glo luminescence, at 10 µM, stronger effect = lower value
# [12] = HUVEC growth inhibition – cell-based, human, primary screen (AID 575;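 active = viability at or below 30% in both replicate assays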;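 note: 100% = median of untreated cell wells with 0.1% DMSO on each plate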); conditions: HUVEC proliferation, CellTiter-Glo luminescence, 72 h; at 10 µM; stronger effect = lower value
# [13] = growth inhibitors of H69AR lung tumor, primary screen, human, duplicate replicates (AID 580;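 active = viability at or under a set limit in both replicates, limit being median viability minus 3 SD, cut at about 48% in these data, passing the limit was not always enough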;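 note: 100% = mean luminescence of untreated wells and 0% = no signal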); conditions: H69AR lung tumor cells viability, ATP luminescence, 72 h; at 10 µM; stronger effect = lower value
# [14] = reversal of MRP1-mediated doxorubicin resistance, pilot screen, H69AR cells, doxorubicin co-treatment (AID 601;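 active = viability loss from added drug above about 55%, and viability with drug at most 40%, in both replicates, limit read from the data, passing the limit was not always enough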); conditions: CellTiter-Glo, 72 h, at 10 µM; for differential viability (reversal): stronger effect = higher value
# [15] = 384-well plate pilot, post-Golgi transport modulator project, inhibition of yeast transport mutant growth (AID 636; in the data active = inhibition above about 31%); conditions: absorbance 615 nm, about 18 h, stronger effect = higher value
# [16] = growth suppression of yeast trafficking mutant, preliminary HTS, modulators of trafficking downstream of Golgi apparatus project, 1536-format plate, OD 615 nm (AID 637; in the data active = inhibition above about 30%); conditions: yeast transport mutant growth, absorbance 615 nm, 18 h; stronger effect = higher value
# [17] = H69AR cells + 2 uM doxorubicin, measured here: viability with 2 uM doxorubicin, stronger effect = lower value
# [18] = H69AR cells, compound alone cytotoxicity
# Pantothenate synthetase (Mycobacterium tuberculosis (strain ATCC 25618 / H37Rv)), sequence (P9WIL5 whole entry, looked up): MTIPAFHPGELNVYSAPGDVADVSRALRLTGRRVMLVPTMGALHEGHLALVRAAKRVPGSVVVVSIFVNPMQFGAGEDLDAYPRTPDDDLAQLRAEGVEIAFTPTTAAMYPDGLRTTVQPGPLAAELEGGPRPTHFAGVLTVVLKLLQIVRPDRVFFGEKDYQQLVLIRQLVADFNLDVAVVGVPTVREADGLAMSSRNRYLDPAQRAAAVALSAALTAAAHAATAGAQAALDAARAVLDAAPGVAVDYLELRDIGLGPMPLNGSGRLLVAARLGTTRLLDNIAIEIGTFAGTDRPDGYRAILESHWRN
# Receptor tyrosine-protein kinase erbB-2 (Homo sapiens), sequence (P04626 whole entry, looked up): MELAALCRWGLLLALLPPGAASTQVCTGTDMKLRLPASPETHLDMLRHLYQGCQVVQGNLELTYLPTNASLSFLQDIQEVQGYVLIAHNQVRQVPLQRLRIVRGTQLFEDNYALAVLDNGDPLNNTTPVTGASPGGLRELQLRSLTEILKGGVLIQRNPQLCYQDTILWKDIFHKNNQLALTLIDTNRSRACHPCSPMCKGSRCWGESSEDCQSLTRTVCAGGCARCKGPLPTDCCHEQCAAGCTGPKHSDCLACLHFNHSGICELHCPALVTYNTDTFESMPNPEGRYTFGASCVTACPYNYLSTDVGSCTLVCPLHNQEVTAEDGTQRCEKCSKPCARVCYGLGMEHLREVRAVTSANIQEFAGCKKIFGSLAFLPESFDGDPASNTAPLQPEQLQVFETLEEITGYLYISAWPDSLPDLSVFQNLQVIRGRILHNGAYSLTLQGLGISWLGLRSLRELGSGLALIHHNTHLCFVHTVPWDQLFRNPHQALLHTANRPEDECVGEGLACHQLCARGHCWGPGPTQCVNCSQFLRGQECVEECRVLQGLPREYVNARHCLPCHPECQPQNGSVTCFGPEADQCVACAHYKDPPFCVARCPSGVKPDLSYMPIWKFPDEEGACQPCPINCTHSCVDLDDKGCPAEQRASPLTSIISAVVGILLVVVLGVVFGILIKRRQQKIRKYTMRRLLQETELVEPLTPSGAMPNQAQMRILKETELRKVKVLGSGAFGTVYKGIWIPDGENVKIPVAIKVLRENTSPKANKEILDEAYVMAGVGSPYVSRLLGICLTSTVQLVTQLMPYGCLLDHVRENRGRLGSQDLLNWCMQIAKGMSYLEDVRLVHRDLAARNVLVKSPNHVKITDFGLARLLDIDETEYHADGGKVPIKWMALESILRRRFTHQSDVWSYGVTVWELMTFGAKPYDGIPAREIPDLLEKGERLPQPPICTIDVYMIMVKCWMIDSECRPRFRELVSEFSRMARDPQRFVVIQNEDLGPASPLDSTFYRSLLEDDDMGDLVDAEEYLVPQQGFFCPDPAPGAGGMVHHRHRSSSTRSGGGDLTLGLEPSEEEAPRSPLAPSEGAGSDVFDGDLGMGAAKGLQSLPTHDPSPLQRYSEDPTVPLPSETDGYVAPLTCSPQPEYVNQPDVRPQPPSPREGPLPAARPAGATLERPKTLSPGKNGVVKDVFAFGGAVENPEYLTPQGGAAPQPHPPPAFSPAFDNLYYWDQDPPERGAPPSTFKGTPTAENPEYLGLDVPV
SMILES,growth inhibition [1],growth inhibition [2],viability increase [3],viability [4],viability [5],inhibition [6],RAM network inhibition [7],inhibition [8],viability [9],Her2 level [10],viability [11],viability [12],viability [13],differential viability (reversal) ([14]; H69AR cells + 2 uM doxorubicin),"viability [14, 17]","viability [14, 18]",inhibition [15],inhibition [16]
Cc1ccc2occ(CN3CC4CC(C3)c3cccc(=O)n3C4)c(=O)c2c1 (stereo not drawn),-16.2% (inactive),-17.7% (inactive),-2.72% (inactive),98.5% (inactive),90.8% (inactive),1.96% (inactive),1.61% (inactive),,,,,,,,,,,
CCCC(C)C1C(C#N)=C(N)Oc2c1c(=O)oc1ccccc21 (stereo not drawn),-16.8% (inactive),-20.1% (inactive),-5.21% (inactive),91.6% (inactive),97% (inactive),3.74% (inactive),8.16% (inactive),4% (inactive),116%,106% (inactive),116% (inactive),66.8% (inactive),67.7% (inactive),-11.5% (inactive),79.2%,67.7%,-2.21% (inactive),-0.33% (inactive)
COC(=O)c1ccc(CN2CCN(Cc3ccccc3)CC2)cc1,-18.9% (inactive),-15.9% (inactive),-1.15% (inactive),94.5% (inactive),90.8% (inactive),1.31% (inactive),1.37% (inactive),,,,,,,,,,,
Cc1cc(OC(=O)c2ccco2)c2c3c(c(=O)oc2c1)CCC3,2.81% (inactive),-1.05% (inactive),-1.26% (inactive),94.3% (inactive),85.2% (inactive),,4.5% (inactive),,,,,,,,,,,
Cn1c(O)c(C(=NCCN2CCCCC2)c2ccccc2Cl)c(=O)n(C)c1=O,-15% (inactive),-13.6% (inactive),-0.81% (inactive),87.3% (inactive),93.8% (inactive),-0.185% (inactive),0.48% (inactive),,,,,,,,,,,
COc1ccccc1/C=C1/C(=N/O)C2CCN1CC2,-14.3% (inactive),-13.2% (inactive),-1.4% (inactive),99.8% (inactive),99.4% (inactive),0.7% (inactive),6.29% (inactive),0% (inactive),104%,102% (inactive),104% (inactive),109% (inactive),104% (inactive),8.7% (inactive),95%,104%,-2.34% (inactive),0% (inactive)
O=C(C(Cc1ccccc1)NS(=O)(=O)c1ccc(F)cc1)N1CCC2(CC1)OCCO2 (stereo not drawn),-6.55% (inactive),-17.2% (inactive),-3.5% (inactive),95.4% (inactive),93.5% (inactive),-0.725% (inactive),0.31% (inactive),0% (inactive),,,95% (inactive),94.2% (inactive),79% (inactive),15.6% (inactive),63.4%,79%,-0.13% (inactive),-0.16% (inactive)
CN1CSC(=S)N(C)C1,51.5% (active),63.5% (active),-7.69% (inactive),13.9% (active),19.6% (active),-0.745% (inactive),-1.87% (inactive),,,,,,,,,,,
Cc1nc2ccccc2c(=O)n1-c1ccc(F)cc1,-2.1% (inactive),4.13% (inactive),-0.87% (inactive),97.7% (inactive),100% (inactive),1.44% (inactive),1.29% (inactive),0% (inactive),104%,90% (inactive),104% (inactive),93.6% (inactive),96.1% (inactive),11.5% (inactive),84.6%,96.1%,-5.32% (inactive),1.5% (inactive)
CCc1ccc(OCCCN=C(C)c2c(O)n(C)c(=O)n(C)c2=O)cc1,-6.49% (inactive),-4.79% (inactive),0.23% (inactive),77.3% (inactive),80.8% (inactive),0.12% (inactive),-0.72% (inactive),0% (inactive),92%,85.5% (inactive),92% (inactive),77.7% (inactive),85.1% (inactive),1.31% (inactive),83.8%,85.1%,-1.95% (inactive),1.83% (inactive)
Cc1cc(Br)ccc1N1C(=O)CC(=O)NC1=O,-12.1% (inactive),7.12% (inactive),-0.25% (inactive),93.4% (inactive),95.3% (inactive),0.535% (inactive),0.67% (inactive),,,,,,,,,,,
CN(C)C(=O)Oc1ccc(OC(=O)N(C)C)cc1,1.07% (inactive),-14.3% (inactive),0.6% (inactive),104% (inactive),99.5% (inactive),1.02% (inactive),-0.32% (inactive),,,,,,,,,,,
COc1cc(CC2C(=O)N(C)C(=O)N(C)C2=O)ccc1OCc1ccccc1,-12.6% (inactive),-5.52% (inactive),0.67% (inactive),96.9% (inactive),95.8% (inactive),0.87% (inactive),5.72% (inactive),,,,,,,,,,,
